A short description of assay [1]: P. berghei load reduction in hepatocytes – cell-based, HepG2, luciferase luminescence, HepG2 viability, primary screen (AID 624349; in the data active = parasite load remaining mostly below about 12%, no sharp cut-off; inactive = mostly above about 10%;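 also: 100% = mean of DMSO negative control wells on the same plate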). The following applies: P. berghei liver stage in HepG2, luciferase luminescence, concentration not given here; parasite load remaining: stronger effect = lower value; viability: measured here: HepG2 viability without parasites.
Assay [2] can be described thus: signal quenchers or enhancers, Cy5 substrate/SSB – biochemical, NIH Clinical Collection, E. coli SSB, artefact control for HCV NS3 helicase inhibitor project (AID 743268). The following applies: Cy5-oligo bound E. coli SSB, fluorescence interference.
Assay [3] deals with Hepatitis C virus NS3 helicase. Nature of the assay: blockers of NS3h binding to DNA – biochemical, fluorescence polarization, NIH Clinical Collection, primary screen (AID 743270). The settings on record: NS3 helicase binding to Cy5-dT15 DNA, stronger effect = higher value, concentration not given here. Background: Fluorescence polarisation rises when a labelled molecule tumbles more slowly, as on binding a larger partner.

Assay [4] concerns the target Single-stranded DNA-binding protein (Escherichia coli (strain K12)) (UniProt P0AGE0). In words: SSB-ssDNA binding inhibitors – biochemical, fluorescence polarization, NIH Clinical Collection, counter-screen for HCV NS3 helicase inhibitor project (AID 743271; in the data active = inhibition above about 28%). The following applies: E. coli SSB-DNA binding, stronger effect = higher value, concentration not given here.
The nature of assay [5]: compounds distorting NS3 helicase fluorescence signal – biochemical, NIH Clinical Collection, artefact control for HCV NS3 helicase inhibitor project (AID 743272).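 Also: HCV NS3 helicase with a Cy5 labelled single stranded DNA probe.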 The following applies: fluorescence interference counterscreen, HCV NS3 helicase assay; stronger effect = lower value.
Assay [6] is described as follows: modulation of C. elegans fzo-1 (AID 1259413).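 Also: fzo-1 mutant C. elegans worms in liquid wells.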 The settings on record: C. elegans fzo-1 modulator screen, mean read-out; stronger effect = higher value.
Assay [7] can be described thus: viability loss with induced miR-34 in A549 – imaging, A549 dox-inducible miR-34, nuclei and caspase counts, primary screen (AID 1347080;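 active = compounds whose cell count with miR-34 switched on is under 0.7 times the count with it off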). The following applies: A549 miR-34 inducible, Hoechst nuclei count, 48 h.
Assay [8] in a line: galactose survival enhancers in mitochondrial complex I cybrids – cell-based, galactose medium, ATP luminescence, primary screen (AID 1645843;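 active = z-score of at least 1.8 in each of two replicates, scored against plate mean and spread of sample wells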;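 also: positive z means more ATP and so rescue of galactose-driven cybrid death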). The settings on record: complex I mutant cybrid cells, 72 h, stronger effect = higher value.
The test system of assay [9] is Neuropilin-2 / VEGF-C interaction (human). Nature of the assay: small molecules blocking Neuropilin-2/VEGF-C interaction – biochemical, microplate binding format, z-score (AID 743281). The following applies: microplate NRP2/VEGF-C binding assay; stronger effect = lower value.
The nature of assay [10]: MELAS cybrid and Rieske KO viability enhancers – cell-based, MELAS cybrids, Rieske KO mouse fibroblasts, CellTiter-Glo, primary screen (AID 1508586;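 active = mean z-score across replicates of 1.96 or higher in either the MELAS or the Rieske mutant cell line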;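 also: z relative to plate mean and SD of compound and empty wells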). The following applies: low glucose.
Where [11] appears, read: stronger effect = lower value, cell number ratio, induced over uninduced.
[12] abbreviates: measured here: relative caspase fold change +Dox/-Dox.
Setting [13] is: measured here: total cells with miR-34 induction, stronger effect = lower value.
[14] abbreviates: measured here: total cells without miR-34 induction.
The mark [15] stands for this setting: MELAS cybrid survival, CellTiter-Glo 48 h, stronger effect = higher value.
Setting [16] is: Rieske KO mouse fibroblast survival, CellTiter-Glo 72 h.

“And” between values parts separate entries of the source, which are not always exact repeats. Equal values may be shown once. The source made the active and inactive calls. Unless noted, no rule for the calls is given here.

For the compound `COc1cccc2c1C(=O)c1c(O)c3c(c(O)c1C2=O)C[C@@](O)(C(C)=O)C[C@@H]3OC1CC(N)C(O)C(C)O1` (stereo partly specified), the parasite load remaining in [1] was -2.09% (inactive) and 8.79% (inactive). Moreover, the viability in assay [1] was 1.35% and 23.3%. Besides, the fluorescence ratio in assay [2] was 1.07 (inactive); in assay [5], 0.55 (active). Further, the inhibition was 6.82% (inactive) in [3] and 3.34% (inactive) in [4]. In addition, the mean signal in assay [6] was 273 (inactive). Moreover, the fold change in [7] (setting [11]) is 1.08 (inactive) and 1.04 (inactive); in assay [7] (setting [12]) it was 0.669 and 0.978. Moreover, the cell count is 1690 and 2610 in [7] (setting [13]); 1560 and 2520 in assay [7] (setting [14]). Further, the z-score in [8] is -1.5 (inactive) and -0.935 (inactive).

As to `C[C@H](CCC(=O)O)[C@H]1CC[C@H]2[C@@H]3[C@@H](O)C[C@@H]4C[C@H](O)CCC4(C)[C@H]3CCC12C` (stereo partly specified), the mean signal in [6] was 253 (inactive).

As for `Nc1nc2ccc(Cl)cc2c2nc(-c3ccco3)nn12`, in assay [1], the parasite load remaining is 21.2% (inactive). The viability in [1] is 75.1%. Besides, the fluorescence ratio in assay [2] and in assay [5] was 0.95 (inactive) throughout. Besides, the inhibition is -2.77% (inactive) in assay [3] and -6.26% (inactive) in assay [4]. The z-score in [9] was 0.671 (inactive); in [8], 0.585 (inactive) and 0.89 (inactive) and -0.13 (inactive). Besides, the mean signal in assay [6] was 260 (inactive). Besides, the fold change in [7] (setting [11]) was 1.05 (inactive) and 0.991 (inactive) and 1.02 (inactive); in assay [7] (setting [12]) it was 0.947 and 1.47 and 1. Moreover, the cell count in assay [7] (setting [13]) was 7130 and 7040 and 7980; in assay [7] (setting [14]), 6800 and 7110 and 7830.

In the case of `CCCN1CC(CSC)CC2c3cccc4[nH]cc(c34)CC21` (stereo unspecified), in assay [9], the result was inactive. Further, the mean signal in [6] was 184 (inactive). The fold change was 0.922 (inactive) in [7] (setting [11]) and 1.17 in assay [7] (setting [12]). Besides, the figures for the cell count in [7] (setting [13]) and in assay [7] (setting [14]) were 9040 and 9810, respectively. The z-score in [8] was -0.235 (inactive).

Regarding `Cc1c(O)c(=O)ccn1C`, the parasite load remaining in assay [1] was 103% (inactive). In addition, in assay [1], the viability was found to be 77.2%. The fluorescence ratio is 0.96 (inactive) in assay [2] and 0.92 (inactive) in assay [5]. Also, the inhibition in assay [3] was 1.98% (inactive); in assay [4], 6.83% (inactive). The results for the z-score in assay [9] and in assay [8] were -1.2 (inactive) and 0.65 (inactive), respectively. Moreover, the mean signal in assay [6] is 235 (inactive). Also, the fold change was 0.87 (inactive) and 0.909 (inactive) in [7] (setting [11]); 0.877 and 1.84 in assay [7] (setting [12]). For the same compound, the cell count in assay [7] (setting [13]) is 8280 and 9190; in [7] (setting [14]), 9520 and 10100.

For `C[C@H]1O[C@@H](O[C@H]2[C@@H](O)C[C@H](O[C@H]3[C@@H](O)C[C@H](O[C@H]4CCC5(C)[C@H](CC[C@@H]6[C@@H]5C[C@@H](O)C5(C)C(C7=CC(=O)OC7)CCC65O)C4)O[C@@H]3C)O[C@@H]2C)C[C@H](O)[C@@H]1O` (stereo partly specified), the mean signal in assay [6] was 250 (inactive).

Consider `CC/C(=C(/c1ccccc1)c1ccc(OCCN(C)C)cc1)c1ccccc1`, for which the mean signal in [6] is 234 (inactive).

For `CCC(=O)O[C@]1(C(=O)CCl)[C@@H](C)C[C@H]2[C@@H]3CCC4=CC(=O)C=CC4(C)[C@@]3(F)[C@@H](O)CC21C` (stereo partly specified), in [6], the mean signal was 254 (inactive).

With `CC[C@@H]1C(=O)OC[C@@H]1Cc1cncn1C`, the fluorescence ratio is 0.93 (inactive) in assay [2] and 0.86 (inactive) in assay [5]. The inhibition was -5.94% (inactive) in assay [3] and 1.44% (inactive) in assay [4]. For the same compound, the z-score in assay [9] is -0.47 (inactive). In addition, in assay [6], the mean signal is 280 (inactive).

On to `CC12C=CC(=O)C=C1CC[C@@H]1[C@@H]2C(=O)CC2(C)[C@H]1CC[C@]2(O)C(=O)CO` (stereo partly specified), for which the mean signal in assay [6] is 237 (inactive).

Regarding `COc1cc([C@@H]2c3cc4c(cc3[C@@H](O[C@@H]3O[C@@H]5CO[C@@H](C)O[C@H]5[C@H](O)[C@H]3O)[C@H]3COC(=O)[C@H]23)OCO4)cc(OC)c1O`, in [1], the parasite load remaining is 189% (inactive) and 77.5% (inactive) and 87.8% (inactive). Also, the viability in assay [1] was 114% and 71.8% and 103%. In addition, the fluorescence ratio in [2] is 1.02 (inactive); in assay [5], 1.01 (inactive). The inhibition is 0.66% (inactive) in assay [3] and 2.76% (inactive) in assay [4]. For the same compound, the z-score is -1.12 (inactive) in assay [9]; -0.423 (inactive) and -1.1 (inactive) in [10] (setting [15]); -0.861 and 0.337 in assay [10] (setting [16]); -2.08 (inactive) in assay [8]. In addition, in assay [6], the mean signal is 267 (inactive). Further, the fold change in assay [7] (setting [11]) was 0.888 (inactive) and 1.07 (inactive); in assay [7] (setting [12]), 1.6 and 0.504. The cell count in [7] (setting [13]) was 2840 and 3400; in [7] (setting [14]), 3200 and 3170.

Regarding `CN1[C@@H](CC(=O)c2ccccc2)CCC[C@H]1C[C@H](O)c1ccccc1`, the parasite load remaining in assay [1] is 59.5% (inactive) and 70.7% (inactive) and 71% (inactive). Besides, the viability in assay [1] is 108% and 77.1% and 78.1%. Moreover, the fluorescence ratio in assay [2] and in assay [5] was 1.03 (inactive) each time. Also, the results for the inhibition in assay [3] and in assay [4] were 0.4% (inactive) and -0.1% (inactive), respectively. Further, the z-score in assay [9] was -0.358 (inactive); in assay [8] it was -0.54 (inactive) and -0.495 (inactive). For the same compound, the mean signal in assay [6] was 245 (inactive). In addition, the fold change was 1.06 (inactive) and 0.859 (inactive) and 0.83 (inactive) in [7] (setting [11]); 0.866 and 1.18 and 1.23 in assay [7] (setting [12]). Moreover, the cell count in [7] (setting [13]) is 11200 and 9030 and 8370; in [7] (setting [14]), 10500 and 10100.

`CC(=O)SCC(Cc1ccccc1)C(=O)NCC(=O)OCc1ccccc1` (stereo unspecified): the fluorescence ratio in assay [2] is 0.96 (inactive); in [5], 0.86 (inactive). The inhibition in [3] is 3.56% (inactive); in assay [4], 2.21% (inactive). Also, the z-score is -0.263 (inactive) in assay [9]; -0.406 (inactive) and 0.283 (inactive) and 0.224 (inactive) in assay [10] (setting [15]); 0.561 and 0.494 and -0.589 in assay [10] (setting [16]); 0.9 (inactive) and 0.57 (inactive) in assay [8]. In assay [6], the mean signal was 251 (inactive).

Regarding `CN1CCN2c3ncccc3Cc3ccccc3C2C1` (stereo unspecified), in assay [1], the parasite load remaining was 85% (inactive). Further, the viability in [1] is 76.9%. Besides, the figures for the fluorescence ratio in assay [2] and in [5] were 0.98 (inactive) and 0.93 (inactive), respectively. The inhibition in [3] is -1.97% (inactive); in assay [4], -2.76% (inactive). Moreover, the z-score is -0.469 (inactive) in [9]; 0.00763 (inactive) and -0.808 (inactive) in assay [10] (setting [15]); 0.866 and 0.0762 in [10] (setting [16]); 0.645 (inactive) and -0.265 (inactive) in [8]. For the same compound, the mean signal in assay [6] is 257 (inactive). Moreover, the fold change is 0.923 (inactive) and 0.892 (inactive) and 0.933 (inactive) in assay [7] (setting [11]); 1.2 and 4.96 and 1.4 in [7] (setting [12]). In addition, the cell count in [7] (setting [13]) is 9270 and 8700 and 7820; in assay [7] (setting [14]) it was 10000 and 9750 and 8380.

As to `CS(=O)(=O)c1ccc(-c2cc(Br)sc2-c2ccc(F)cc2)cc1`, the parasite load remaining in assay [1] is 10.4% (inactive). Moreover, the viability in [1] is 69.4%. Besides, the fluorescence ratio is 0.96 (inactive) in assay [2] and 0.95 (inactive) in [5]. For the same compound, the inhibition in assay [3] was 5.02% (inactive); in assay [4], 4.33% (inactive). In addition, the z-score was -0.424 (inactive) in [9]; -0.985 (inactive) and -0.57 (inactive) in assay [8]. Also, the mean signal in assay [6] was 233 (inactive). For the same compound, the fold change in [7] (setting [11]) is 0.877 (inactive) and 0.852 (inactive) and 0.867 (inactive); in assay [7] (setting [12]), 1.92 and 0.768 and 0.919. Further, the cell count was 8710 and 4800 and 6290 in assay [7] (setting [13]); 9930 and 5630 and 7260 in assay [7] (setting [14]).

The viability is a read-out of living cells in per cent, often relative to untreated cells. By inhibition is commonly meant the drop in the measured response relative to a control, in per cent.

(Values after PubChem BioAssay.)
